Measurements as given in PubChem BioAssay AID526 (National Center for Advancing Translational Sciences (NCATS), 2006).
Screen size: about 67,000 compounds; fewer than 10 were called active. The call rests on the fitted dose curve; in most records, active means well fitted activation curve with a large enough effect (not every such curve was filed as active); inconclusive means small, poorly fitted or top-dose-only effect, or another doubt; inactive means no such curve, though single readings can be large or run the other way. Not all results are given here.

Experiment: Ubiquitin-GFP Assay
Conditions: Ubiquitin-GFP reporter cells, proteasome inhibition, GFP fluorescence, untreated = 0%, 10 µM MG-132 = 100%; series mostly up to 45.9 µM
Excerpt: NIH Chemical Genomics Center [NCGC]
NIH Molecular Libraries Screening Centers Network [MLSCN]
The ubiquitin-proteasome pathway is present within all eukaryotic cells and plays roles in normal cellular functions and disease-related dysfunction. Proteins are tagged with a poly-ubiquitin chain that targets them for the proteasome, a multimeric protease, that degrades the protein into peptides and free ubiquitin. The proteasome has a key role in regulating cell cycle and growth and is known to control the levels of cyclins and CDK inhibitors as well as tumor suppressor proteins. Additionally, the activation of NF- B is controlled by ubiquitin-labeling and degradation of the inhibitory protein I B . […] With this in mind, proteasome inhibitors such as MG-132 and PS-341 have been used to inhibit tumor cell growth.
A cellular assay for ubiquitin-proteasome function was used to find chemical probes of this pathway. The assay used an ubiquitin-GFP construct expressed in U2OS cells (BioImage). Under basal conditions little GFP can be detected as it is degraded by the proteasome. However, treatment of the cells with a proteasome inhibitor such as MG-132 results in a rise in GFP levels that can be detected in as little as four hours. We used the Acumen-Explorer laser plate cytometer having a 488 nm laser as an excitation light source to detect the GFP. Compounds were screened in 1536-well plates using qHTS with a concentration-titration series range that varied from 46 uM to 2.9 nM.
NCGC Assay Protocol Summary:
Cells (U20S ps 2042) expressing ubiquitin (G76V-GFP) were maintained in DMEM with Glutamax-1 and high glucose, 10% FBS, 1% (v/v) penicillin-streptomycin, 0.5 mg/mL Geneticin (G418). The cells were seeded in 1536-well plates using a solenoid-based dispenser at 700 cells/5ul in DMEM medium with Glutamax-1 and high glucose containing 0.5% FBS, w/o phenol red, 25 mM HEPES. The plates were incubated at 37 °C/5% CO2 overnight. Then 23 nl of MG-132 in DMSO was added to the control wells at a final concentration of 10 uM. Next, 23 nL of library compounds in DMSO were added to the sample wells. The plates were incubated for 4 hrs at 37 °C/5% CO2. Following this incubation the plates were read on the Acumen using a cell object definition of 15 to 100 um in width and depth and a window of Total Intensity of between 77,200 and 2,720,000 FLU to enumerate GFP-expressing cells.
The %Activity was determined from the basal and MG-132 treated control wells. %Activity was determined by normalizing to the difference in signal between basal cells (0% Activity) and cells incubated with 10 uM of the proteasome inhibitor MG-132 (100% Activity). Concentration-response curves were fitted to the signals arising from the GFP fluorescence.
Assay Protocol Summary Table
Sequence Parameter Value Description
2. Time O/N 37C incubation
4. Compound 23 nL Libraries (46 uM to 2.9 nM)
5. Time 4 hr 37C incubation
6. Detector Acumen Total Intensity, GFP fluorescence (488 ex/515 em)
Keywords: NIH Roadmap, MLSCN, MLI, MLSMR, BioImage, proteasome, ubiquitin-GFP, qHTS, NCGC

Activation (GFP accumulation), inactive:
Cc1cc(C(=O)O)c(S(C)(=O)=O)s1
CCn1nnc(NC(=O)c2cc(Cl)c(OC)c(Cl)c2)n1
CCC(c1nnnn1C1CCCC1)N(Cc1cccs1)Cc1cc2cccc(C)c2[nH]c1=O (stereo unspecified)
Cc1ccccc1CSc1nnc(-c2ccccn2)n1N
Cn1c(=O)c(CCc2ccccc2)nc2cnc(Nc3ccccc3)nc21
COc1ccccc1CN1CC2(CCN(S(=O)(=O)c3ccccc3)CC2)C1
CC(C)(O/N=C(\C(=O)N[C@@H]1C(=O)N2C(C(=O)[O-])=C(C[n+]3ccccc3)CS[C@@H]12)c1csc(N)n1)C(=O)O
CCc1cc(Br)ccc1NC(=O)C1CCCO1 (stereo unspecified)
O=C(O)c1c(Br)c(Br)c(Br)c(Br)c1C1c2ccc(O)cc2Oc2cc(O)ccc21 5.65% [at 9.17 µM]
CS(=O)(=O)N1CCC2(CC1)CN(c1ccncc1)C2
NCC(=O)[C@@H](O)[C@H](O)[C@H](O)CO 1.45% [at 9.17 µM]
O=C(c1ccco1)N1CCC[C@@]2(CCN(c3ccccc3)C2)C1
Cc1ccc(-c2cc(C(F)(F)F)n3nc(C(=O)N4CCCC4)cc3n2)cc1 6.67% [at 9.17 µM]
CC(C)CSC[C@@H]1O[C@H](n2cnc3c(N)nccc32)[C@H](O)[C@@H]1O -1.11% [at 9.17 µM]
O=C(Nc1nc2ccc(S(=O)(=O)N3CCCC3)cc2s1)C1CCCO1 (stereo unspecified)
O=C(Cn1ccc(=O)[nH]c1=O)Nc1ccc(C(=O)O)c(O)c1 -3.58% [at 9.17 µM]
CNc1cc(-c2c(C)noc2C)ncn1
CCOC(=O)c1cc(C)sc1NC(=O)C1CCC1
CC(Sc1sc(=S)sc1SC(C)C(=O)O)C(=O)O (stereo unspecified)
CCCOc1ccc(-c2nc(N)n[nH]2)cc1
CC(C)NS(=O)(=O)c1ccc(CCC(=O)N2CCOCC2)cc1
CCOC(=O)c1sc(/N=C/Nc2nc(C)c(C(=O)OCC)s2)nc1C
CCCCCCCCCCCC(=O)O[C@H](CC(=O)O)C[N+](C)(C)C
CC(=O)O[C@]1(C(C)=O)CC[C@@H]2[C@@H]3C=C(C)C4=CC(=O)CC[C@@]4(C)[C@H]3CC[C@]21C
CCCSC1=C(C#N)C(c2ccccc2C)C(C(=O)OC)C(=O)N1 (stereo unspecified)
Nc1ccc2[nH]cc(CCC(=O)O)c2c1 -1.62% [at 9.17 µM]
Cn1c(NC(=O)c2ccc3c(c2)OCO3)cc(=O)n(C)c1=O
N#CCCn1c(=O)c(-c2cc(F)cc(F)c2)nc2cnc(Oc3ccccc3)nc21
CCCCNc1nc(C)nc2c1nc(-c1ccccc1)n2CCCCN(CC)CC
Cc1ccc(N2CCN(S(=O)(=O)c3ccc(F)cc3)CC2)c(C)c1
CN(Cc1ccco1)c1cc(-c2ccccc2C(F)(F)F)ncn1
COCCn1c(=O)c(CCc2ccccc2)nc2cnc(N3CCNCC3)nc21
CCCCN(CCCC)C(=O)CCS(=O)(=O)c1ccc2c(c1)n(C)c(=O)c(=O)n2C
COc1cccc(-c2cc(NCCc3c[nH]c4ccc(OC)cc34)ncn2)c1
Cc1ccccc1N1CCN(S(=O)(=O)C[C@@]23CC[C@H](C[C@H]2NC(=O)[C@@H](N)CCS(C)(=O)=O)C3(C)C)CC1
O=C(C1CCN(S(=O)(=O)c2cnc[nH]2)CC1)N1CCN(Cc2ccc3c(c2)OCO3)CC1
Nc1cc(OC(=O)c2ccccc2Br)nn1S(=O)(=O)c1ccccc1
CN1[C@@H]2CC[C@H]1CC(NC(=O)c1nn(C)c3ccccc13)C2 (stereo partly specified)
O=C(/C=N/O)Nc1ccccc1
CCOc1ccccc1-n1c(SCC(=O)N2CCCC2)nnc1-c1ccoc1C
CN1CCN(c2ncncc2-c2ccc(C(=O)N(C)C)cc2)CC1
O=C(c1cc(C(F)(F)F)cc(C(F)(F)F)c1)N1CCC2(CCCN(c3ccccn3)C2)CC1
COC(=O)Nc1nc2ccc(Sc3ccccc3)cc2[nH]1
CCOC(=O)C1CCN(C(=O)COc2cc(C)c(Br)c(C)c2)CC1
COCCn1c(=O)c(C)nc2cnc(N(C)C)nc21
Cc1ccc(S(=O)(=O)c2nc(NCCCn3ccnc3)sc2Cl)cc1
COc1ccccc1-c1cc(NCc2cccs2)ncn1
Cc1c(NC(=O)c2cccnc2)c(=O)n(-c2ccccc2)n1C
COc1cccc(N2C(=O)CC(N3CCN(S(=O)(=O)c4ccccc4)CC3)C2=O)c1 (stereo unspecified)
Cc1cc(C(F)(F)F)nn1CC(=O)N1CCCC1
CC(=O)N1CCC2(CCCN(Cc3ccc(C#N)cc3)C2)CC1
CC(NC(=O)c1cc(-c2ccccc2)on1)c1ccccc1 (stereo unspecified)
N#CCCn1cnc2ccccc21
O=C(CCN1C(=O)c2ccccc2C1=O)Nc1ccncc1
Clc1ccccc1-c1cc(NCCN2CCOCC2)ncn1
CCCS(=O)(=O)N1CCCC(C(=O)NCc2ccco2)C1 (stereo unspecified)
COc1ccc(-c2noc(CN(C)S(=O)(=O)c3ccc(C)cc3)n2)cc1
Cc1nc2cnc(Nc3ccccc3)nc2n(C[C@H]2CCCO2)c1=O
COc1ccccc1CNc1cc(-c2ccccc2CN(C)C)ncn1
CCn1c(=N)c(C(=O)NCCCOC)cc2c(=O)n3cccc(C)c3nc21
Oc1ccc(Cn2cc[nH]c2=S)cc1
O=C(Nc1cccc(F)c1)N1CCC2(CC1)CCN(S(=O)(=O)c1ccccc1)CC2
CCOc1ccc(N=NS(=O)(=O)O)cc1 -2.9% [at 9.17 µM]
NC(=S)c1ccc(C(N)=S)o1
COc1ccc(CN2CC(C(=O)NCCN3CCN(c4ccccc4F)CC3)CC2=O)cc1 (stereo unspecified)
COC(=O)c1ccc2c(c1)S(=O)(=O)NC(=NCCCN1CCOCC1)S2
CN(C(=O)CN(CCO)CC(=O)N(C)C(C)(C)Cc1ccccc1)C(C)(C)Cc1ccccc1
O=C(O)C1=CCCN(CCON=C(c2ccccc2)c2ccccc2)C1
CCS(=O)(=O)N1CCCC(C(=O)NCCCN(C)Cc2ccccc2)C1 (stereo unspecified)
COC(=O)C1(S(=O)(=O)C2(C(=O)OC)CCCC2)CCCC1
CC(C)[C@H](CO)Nc1nc(Nc2cc(N)cc(Cl)c2)c2ncn(C(C)C)c2n1
O=c1cc(-c2ccc(O)c(O)c2)oc2cccc(O)c12
CC(C)NC[C@H](O)c1ccc2ccccc2c1
CCOC(=O)c1sc(NC(=O)CSc2nnc(-c3ccco3)o2)c(C(=O)OCC)c1C
CN1CCN(Cc2nc3c(c(=O)n(C)c(=O)n3C)n2Cc2cccc3ccccc23)CC1
O=C(O)[C@@H](S)[C@H](S)C(=O)O 4.35% [at 9.17 µM]
COC(=O)c1ccc(NC(=O)C(C)N2C(=O)c3ccccc3C2=O)cc1 (stereo unspecified)
CC(=O)N1CCC2(CC1)CCN(c1ccncc1)CC2
COCCn1c(=O)c(-c2ccc(OC)cc2)nc2cnc(Oc3cccc(Cl)c3)nc21
Cc1cccc(OCc2nnc(SCn3nnc4ccccc4c3=O)o2)c1
Fc1cccc(/C=N\N=C/c2cccc(F)c2)c1
COc1ccc(CNc2ncnc3ccc(-c4cccnc4)cc23)c(OC)c1
CC(C)(C)Nc1c(N)c(=O)oc2ccccc12 -4.55% [at 9.17 µM]
COc1ccccc1N1CCN(C[C@@H]2CN3C(=O)N(C)c4ccccc4C3=N2)CC1
CC[C@]1(C)CC(=O)NC1=O
Cc1cc(=O)[nH]c(SCc2cc(Cl)ccc2OC(F)F)n1
COc1ccc(NC(C)=O)cc1NC(=O)CN1CCN(C2c3ccccc3-c3ccccc32)CC1
COCC(=O)Nc1nnc(COc2ccccc2)s1
O=C(O)Cc1ccc(-c2ccccc2)cc1
CCCS(=O)(=O)N1CCN(C(=O)c2cccs2)CC1
CC1=C(C(=O)OC2CCCCC2)C(c2cccnc2)n2ncnc2N1 (stereo unspecified)
C1=C(N2CCOCC2)/C(=C/c2nc3ccccc3[nH]2)CC1 -10.8% [at 9.17 µM]
O=C(CSc1nnc(-c2cccnc2)n1Cc1ccco1)c1ccc(Cl)cc1
CC(C)(CSc1nncn1/N=C/c1ccco1)NS(=O)(=O)c1ccc(Cl)cc1
CCC(c1nnnn1Cc1ccco1)N(CCc1ccccc1)Cc1cc2cccc(C)c2[nH]c1=O (stereo unspecified)
CC(C(=O)O)N1C(=O)c2cccc3cccc1c23 (stereo unspecified)
CC[N+](C)(CC)CCC[n+]1c(-c2ccccc2)c2cc(N)ccc2c2ccc(N)cc21
CC1(C)S[C@@H]2[C@@H](NC(=O)[C@@H](N)c3ccccc3)C(=O)N2[C@H]1C(=O)O
Cc1ccc(CNC(=O)C2CC(=O)N(C3CCCCCCC3)C2)cc1 (stereo unspecified)
COc1ccccc1-n1nnnc1S(=O)(=O)Cc1ccc(Cl)cc1
Cc1nc(N2CCN(c3ncccn3)CC2)c2oc3ccccc3c2n1
CSc1ccc(S(=O)(=O)Nc2cccc(F)c2)cc1
O=C(NCc1cccs1)C1CCN(S(=O)(=O)c2ccc3c(c2)OCCO3)CC1
O=S(=O)(O)c1ccc(O)c2ncccc12.O=S(=O)(O)c1ccc(O)c2ncccc12.[Zn] 2.9% [at 9.17 µM]
CN(C)c1ccc(CNC23CN4CN(CN(C4)C2)C3)cc1
CCCn1c(C(O)c2cc(OC)ccc2OC)nc2ccccc21 (stereo unspecified)
